ROS inducer: cancer cell ROS induction; U2OS ROS induction, H2DCF-DA fluorescence; ROS induction (% of piperlongumine), % at 10 µM; actives 2% (n = 46,000); in the data active = ROS induction above about 79%, passing the limit was not always enough
YB-1 expr inh: YB-1 expression inhibition. U2OS, qRT-PCR YB-1 vs CDIP delta delta Cp, 16 h; stronger effect = higher value; zero = DMSO, each unit about twofold. delta delta Cp (YB-1 minus CDIP) (no concentration beside the values). actives 0.37% (n = 30,000);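 active = delta delta Cp rounded down to an integer at or above 3, about 3 SD of DMSO wells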;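 also: higher means less YB-1 transcript or more CDIP transcript relative to DMSO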
Of the large screens only hits and unclear results are named; the others gave an inactive call. This is a sample that favours compounds with a hit; in the whole collection about 2.1% have one here.

C[C@@H]1CCCCO[C@H](CN(C)Cc2ccc(C(F)(F)F)cc2)[C@@H](C)CN([C@H](C)CO)C(=O)c2cc(NC(=O)Nc3ccccc3)ccc2O1	ROS inducer 137
COc1ccc(S(=O)(=O)N(C)C[C@H]2OCCCC[C@@H](C)Oc3ccc(NS(=O)(=O)c4cccs4)cc3C(=O)N([C@H](C)CO)C[C@@H]2C)cc1	none
Cc1ccc2oc(-c3cc(NC(=O)c4ncn[nH]4)ccc3O)nc2c1	ROS inducer 147 (no result: YB-1 expr inh)
CCOc1ccc(-n2c(SCc3ccccc3)nnc2-c2cccnc2)cc1	none (no result: YB-1 expr inh)
CC(CNC(=S)Nc1cccc(Cl)c1)CSc1ccc(Cl)cc1 (stereo unspecified)	none (no result: YB-1 expr inh)
C[C@@H]1CCCCO[C@@H](CN(C)C(=O)Nc2cccc3ccccc23)[C@@H](C)CN([C@H](C)CO)C(=O)c2cc(NC(=O)NC3CCCCC3)ccc2O1	none
C=CCn1c(SCc2ccccc2)nnc1-c1ccc2ncccc2c1	none (no result: YB-1 expr inh)
CCCCc1nc2sc3c(Cl)ncnc3c2c2c1COC(C)(C)C2	ROS inducer 113 (no result: YB-1 expr inh)
C[C@H](CO)N1C[C@H](C)[C@H](CN(C)Cc2ccc(C(=O)Nc3ccccc3N)cc2)Oc2c(NC(=O)Nc3ccc(F)cc3)cccc2C1=O	none
COc1cccc(C2CC(C(F)(F)F)n3ncc(C(=O)O)c3N2)c1 (stereo unspecified)	none
N#C/C(=C\N1CCC(n2cccc2)CC1)S(=O)(=O)c1ccccn1	none (no result: YB-1 expr inh)
C[C@@H]1CCCCO[C@@H](CN(C)C(=O)C2CCCCC2)[C@@H](C)CN([C@H](C)CO)C(=O)c2cc(NS(C)(=O)=O)ccc2O1	ROS inducer 91
C=CCN(CC=C)c1nc(-c2ccccc2)nc2ccccc12	none (no result: YB-1 expr inh)
C[C@H](CO)N1C[C@H](C)[C@H](CN(C)Cc2ccc(-c3ccccc3)cc2)Oc2ccc(NC(=O)CCC(F)(F)F)cc2C1=O	none
O=c1cc(CSc2cccc3cccnc23)c2ccc(O)cc2o1	none
CCc1cccc(NC(=O)CCCN2C(=O)COc3ccc(C)cc32)c1	none (no result: YB-1 expr inh)
C[C@@H]1CN([C@@H](C)CO)C(=O)c2cccc(NC(=O)c3nc4ccccc4s3)c2O[C@H]1CN(C)S(=O)(=O)c1ccc(Cl)cc1	ROS inducer 80
C=C1C(=O)O[C@H]2C3=C(C)CCC[C@]3(C)C(=O)C[C@@H]12	ROS inducer 84
CCOC(=O)CSc1nc(Nc2ccc(OC)cc2)c2cnc(N(CC)CC)nc2n1	ROS inducer inconclusive
O=C(CCN1C(=O)c2ccccc2C1=O)N1CCN(c2cccc(Cl)c2)CC1	none (no result: YB-1 expr inh)
COc1ccc(C2CC(=O)c3c(O)cc(O[C@@H]4O[C@H](CO[C@@H]5O[C@@H](C)[C@H](O)[C@@H](O)[C@H]5O)[C@@H](O)[C@H](O)[C@H]4O)cc3O2)cc1 (stereo partly specified)	none
CCc1ccc(NC(=O)Cc2coc3ccc(C(C)C)cc23)cc1	none (no result: YB-1 expr inh)
Cc1c(-c2ccccc2)nc2sc3c(c2c1N)CCCC3	ROS inducer 91.7 (no result: YB-1 expr inh)
COCCOC(=O)N1C(=O)[C@@]2(c3cc(C#CCC(C(=O)OC)C(=O)OC)ccc31)[C@H](C(=O)N1CCN(c3ncccn3)CC1)[C@H]1C(=O)O[C@H](c3ccccc3)[C@H](c3ccccc3)N1[C@@H]2c1ccccc1OCCO	ROS inducer 79.8
Cc1ccc(C)c(C(=O)CSc2nc3nc(C)cc(C)c3c(=O)[nH]2)c1	none (no result: YB-1 expr inh)
C=CCNC(=O)[C@H]1[C@@H]2C(=O)O[C@@H](c3ccccc3)[C@@H](c3ccccc3)N2[C@@H](c2ccc(O)cc2)[C@]12C(=O)N(C(=O)OCCOC)c1ccc(C#CCC(C(=O)OC)C(=O)OC)cc12	none
O=C(Nc1ccccc1)C1CCN(S(=O)(=O)c2ccccc2)CC1	none (no result: YB-1 expr inh)
CSc1nnc2c(n1)OC(C1CC=C(C)CC1)Nc1ccccc1-2 (stereo unspecified)	ROS inducer 103
COCCOC(=O)N1C(=O)[C@@]2(c3cc(C#CC4(O)CCCCCC4)ccc31)[C@H](C(=O)N1CCN(c3ncccn3)CC1)[C@H]1C(=O)O[C@H](c3ccccc3)[C@H](c3ccccc3)N1[C@@H]2c1ccccc1OCCO	ROS inducer 83.7
COc1ccccc1Nc1nc(N)nc(CSc2ncccn2)n1	none (no result: YB-1 expr inh)
Nc1nc2c(-c3ccccc3)c(C(F)(F)F)sc2s1	none (no result: YB-1 expr inh)
Cn1c(CNC(=O)c2cccs2)nnc1SCc1ccccc1	none (no result: YB-1 expr inh)
C[C@@H]1CCCCO[C@@H](CN(C)S(=O)(=O)c2ccccc2)[C@@H](C)CN([C@H](C)CO)C(=O)c2cc(NS(=O)(=O)c3ccc(Cl)cc3)ccc2O1	ROS inducer 113
CCOC(=O)c1cnn(CCOC(=O)c2ccc(C)cc2)c1NC(=O)c1ccc(C)cc1	none (no result: YB-1 expr inh)
COc1ccc(NC(=O)Nc2ccc3c(c2)CC(=O)N([C@@H](C)CO)C[C@@H](C)[C@@H](CN(C)S(=O)(=O)c2cn(C)cn2)O3)cc1	ROS inducer 90
C[C@@H]1CCCCO[C@@H](CN(C)S(=O)(=O)c2ccc(Cl)cc2)[C@@H](C)CN([C@H](C)CO)C(=O)c2cc(NC(=O)c3ccccc3)ccc2O1	ROS inducer 133
COC(=O)CN1C(=O)/C(=C\c2ccc(O)cc2)SC1=S	none (no result: YB-1 expr inh)
COc1ccc(C#Cc2cnc3c(c2)C(=O)N([C@H](C)CO)C[C@H](C)[C@H](CN(C)C(=O)NC(C)C)O3)cc1OC	none
CSc1ccccc1Sc1cc(C(=O)NCc2ccco2)c2ccccc2n1	none (no result: YB-1 expr inh)
COc1cc(O)c2c(=O)cc(-c3ccccc3)oc2c1OC	none
O=C(CSc1ncnc2c1nnn2Cc1ccc(F)cc1)OCc1ccccc1	none (no result: YB-1 expr inh)
C[C@H](CO)N1C[C@H](C)[C@H](CN(C)C(=O)Nc2ccc(F)cc2)Oc2ncc(/C=C/c3ccccc3)cc2C1=O	ROS inducer 89.9
CC(C)CN(CC(C)C)C(=O)Nc1ccccc1C(F)(F)F	none (no result: YB-1 expr inh)
C[C@H](CO)N1C[C@H](C)[C@H](CN(C)CC2CC2)OCc2cnnn2CCCC1=O	ROS inducer 137
C=CCNC(=O)[C@H]1[C@@H]2C(=O)O[C@@H](c3ccccc3)[C@@H](c3ccccc3)N2[C@@H](c2ccc(O)cc2)[C@]12C(=O)Nc1ccc(C#CCCO)cc12	none
CN1CCN(C(=O)CSc2c(-c3ccccc3)c3cc(Cl)ccc3[nH]c2=O)CC1	none (no result: YB-1 expr inh)
COc1ccc([Si](C)(C)[C@H]2[C@H](CCO)O[C@@]3(C(=O)N(Cc4cccc(N5CCC5=O)c4)c4ccccc43)[C@@H]2C)cc1	ROS inducer 106.8
C[C@@H]1CN([C@H](C)CO)C(=O)Cc2cc(NC(=O)C3CC3)ccc2O[C@@H]1CN(C)Cc1ccc(Cl)c(Cl)c1	ROS inducer 164
COc1cccc(Nc2nnc(-c3cc4cccc(OC)c4oc3=O)s2)c1	none (no result: YB-1 expr inh)
CS(=O)(=O)Nc1ccc(S(=O)(=O)NCC2CCCO2)cc1 (stereo unspecified)	ROS inducer 96 (no result: YB-1 expr inh)
CCOC(=O)c1cncc(C#CCOC(=O)c2c(-c3ccccc3)noc2C)c1	none (no result: YB-1 expr inh)
COc1ccc(C#Cc2cnc3c(c2)C(=O)N([C@H](C)CO)C[C@H](C)[C@H](CN(C)C(=O)Nc2ccccc2)O3)cc1OC	none

High-throughput results (PubChem)
